Bioassay records: PubChem, Johns Hopkins Ion Channel Center
KCNQ2 enhance = potentiators of rat KCNQ2 potassium channel; Potassium voltage-gated channel subfamily KQT member 2 (Rattus norvegicus), O88943; CHO-K1 KCNQ2, FluxOR thallium flux fluorescence; stronger effect = higher value; B-score at 10 µM; hit rate 0.54% among 310,000; AID 2239, 2010;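 active means fluorescence ratio B-score at least 3 SD of library B-scores, with initial fluorescence B-score within 3 of them, cut at about 5.3 in these data; same plate scores as AID 2156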;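 further: B-score of peak minus minimum over baseline fluorescence ratio after K+ and Tl+ stimulus; positive B-score means potentiation of KCNQ2 with more thallium influx and brighter signal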
KCNQ2 inh = rat KCNQ2 potassium channel inhibitors, primary screen, cell-based, CHO-K1, FluxOR thallium flux, B-score; Potassium voltage-gated channel subfamily KQT member 2 (Rattus norvegicus), O88943; 20 min; stronger effect = lower value; B-score at 10 µM; hit rate 1.1% among 310,000; AID 2156, 2009;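 active means fluorescence ratio B-score at most minus 3 library SDs, with starting brightness B-score within 2 library SDs, cut at about -5.5 in these data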
Kir21 confirm = mouse Kir2.1 channel blockers, retest, confirmation, cell-based, FluxOR thallium flux, duplicate; Kir2.1-expressing cells, FluxOR thallium flux fluorescence; stronger effect = lower value; shares compounds with KCNQ2 enhance; AID 2032, 2009; hit rate 41% among 2,300; Tl flux remaining, % of negative control (stronger effect = lower value), % at 10 µM;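 active means Primary-screen hit whose thallium flux fell at least 3 control SD below untreated wells in both duplicates, with normal baseline fluorescence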
HEK293 Tl flux = alters thallium flux in parental HEK293 cells, Kir2.1 counter-screen | hit rate 19% among 2,300 | FluxOR signal as % of negative control (100 = no effect), % at 10 µM | AID 2105 | FluxOR thallium flux fluorescence; 0% = unstimulated blank wells | shares compounds with KCNQ2 enhance;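 active means dye signal at least 3 control SD above or below untreated wells in both duplicates, raw fluorescence within 3, either direction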;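 further: percent is based on the flux ratio of peak minus minimum fluorescence over baseline F0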
CHO-K1 ctr = nonspecific thallium flux increase in parental CHO-K1, confirmation, counter-screen for KCNQ2 potentiator project, cell-based, FluxOR thallium flux, duplicate | shares compounds with KCNQ2 enhance | parental CHO-K1 cells, FluxOR thallium flux fluorescence; zero = vehicle mean+3SD, 100% = vehicle-minus-blank window | activity increase over 3SD of controls, % at 10 µM | hit rate 43% among 1,200 | AID 2282, 2010;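 active means signal rise of at least 3 SD above the untreated control mean, in both duplicate wells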;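 further: counter screen of KCNQ2 potentiator hits so any rise reflects channel-independent effects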
KCNQ1 pot spec = human KCNQ1 channel potentiation off-target, confirmation, selectivity assay for KCNQ2 potentiator project, cell-based, CHO, FluxOR thallium flux. shares compounds with KCNQ2 enhance. CHO KCNQ1 stable, FluxOR thallium flux fluorescence; beyond 3SD, as % of vehicle-control signal. activation over 3SD threshold, % at 10 µM. hit rate 28% among 1,200;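 active means fluorescence ratio rise of at least 3 SD of vehicle wells above their mean, in both replicate wells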
KCNQ2 pot conf = rat KCNQ2 channel potentiators, confirmation, cell-based, CHO, FluxOR thallium flux, duplicate | shares compounds with KCNQ2 enhance | CHO-KCNQ2 cells, FluxOR thallium flux fluorescence | potentiation, less the hit threshold, % at 10 µM | hit rate 68% among 1,200 | AID 2287, 2010;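 active means fluorescence ratio rising 3 SD or more over the vehicle control mean in both replicates, plus primary screen hit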;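 further: peak minus minimum thallium fluorescence divided by baseline after K/Tl stimulus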
Kir2-1 sel = mouse Kir2.1 channel activation off-target, confirmation, selectivity assay for KCNQ2 potentiator project, cell-based, HEK293, FluxOR thallium flux. activity over 3SD threshold, % at 10 µM. hit rate 2% among 1,200. HEK293 Kir2.1, FluxOR thallium flux fluorescence. shares compounds with KCNQ2 enhance;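 active means fluorescence ratio rise of at least 3 SD above the vehicle-control mean, seen in both replicates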
KCNQ2 W236L MoA = potentiators of retigabine-insensitive KCNQ2 W236L, mechanism study for KCNQ2 potentiator project, cell-based, rat KCNQ2 W236L, CHO, automated patch clamp; current increase over 3SD of negative controls (%), stronger effect = higher value, % at 25 µM; hit rate 10% among 940; automated patch clamp current; AID 2558, 2010; shares compounds with KCNQ2 enhance;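 active means current increase at least 3 SD of the untreated controls above them in both duplicate recordings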
Target sequence (O88943 whole entry W236L, looked up): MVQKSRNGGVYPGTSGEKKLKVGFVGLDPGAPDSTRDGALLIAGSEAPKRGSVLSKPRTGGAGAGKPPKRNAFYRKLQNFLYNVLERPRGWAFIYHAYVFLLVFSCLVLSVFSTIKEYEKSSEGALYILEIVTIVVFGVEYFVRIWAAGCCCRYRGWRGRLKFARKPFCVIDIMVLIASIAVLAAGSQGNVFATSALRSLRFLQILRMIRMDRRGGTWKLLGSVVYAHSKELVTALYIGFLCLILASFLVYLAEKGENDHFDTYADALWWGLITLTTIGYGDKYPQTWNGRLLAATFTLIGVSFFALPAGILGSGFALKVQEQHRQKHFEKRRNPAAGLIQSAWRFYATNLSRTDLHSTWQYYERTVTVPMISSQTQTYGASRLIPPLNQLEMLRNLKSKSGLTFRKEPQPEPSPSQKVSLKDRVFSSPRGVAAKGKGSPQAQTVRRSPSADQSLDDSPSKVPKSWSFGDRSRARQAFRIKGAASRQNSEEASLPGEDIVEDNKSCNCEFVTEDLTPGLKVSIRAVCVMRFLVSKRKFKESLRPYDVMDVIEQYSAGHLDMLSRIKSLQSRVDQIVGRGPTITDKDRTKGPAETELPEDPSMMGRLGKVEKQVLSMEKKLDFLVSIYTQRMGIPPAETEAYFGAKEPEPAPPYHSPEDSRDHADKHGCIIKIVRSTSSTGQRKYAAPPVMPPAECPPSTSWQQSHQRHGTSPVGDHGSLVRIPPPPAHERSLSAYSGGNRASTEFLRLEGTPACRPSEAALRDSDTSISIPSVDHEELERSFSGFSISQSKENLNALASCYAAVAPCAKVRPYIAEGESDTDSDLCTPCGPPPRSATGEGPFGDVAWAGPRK
A number is an active result; i = inactive; nt = no result given. Shown are actives, neighbours in structure and some others; about 1.6% of the full set was active somewhere.

SMILES | KCNQ2 enhance | KCNQ2 inh | Kir21 confirm | HEK293 Tl flux | others
CC(C)(C)c1nc(SCC(=O)c2ccccc2)c2ccccc2n1 | 19 | i | i | i | CHO-K1 ctr=i;KCNQ1 pot spec=52;KCNQ2 pot conf=26;Kir2-1 sel=i;KCNQ2 W236L MoA=i
Cc1ccc(N2C(=O)N(CC(=O)Nc3ccccc3C)C(=O)C2C)cc1 (configuration not stated) | nt | i | nt | nt
COc1ccccc1CN1CCNC(=O)C1CC(=O)NCCc1cnccn1 (configuration not stated) | i | i | nt | nt
CCOc1ccc(OCCC(=O)N2CCc3cc(OC)c(OC)cc3C2)cc1 | i | i | nt | nt
O=C(Nc1sc2c(c1C(=O)O)CCCC2)c1ccc(Cl)cc1 | 7.88 | i | i | i | CHO-K1 ctr=i;KCNQ1 pot spec=i;KCNQ2 pot conf=i;Kir2-1 sel=i
OCCC1CN(CC2CCCCC2)CCN1C1CCCC1 (configuration not stated) | i | i | nt | nt
CCCCn1c(=N)n(CC(O)COc2ccccc2)c2ccccc21 (configuration not stated) | i | i | nt | nt
COc1cc(C(=O)NCCOc2cc(C)cc(C)c2)c(Br)c(OC)c1OC | nt | i | nt | nt
CCOc1cc(CNCC(C)C)cc(Cl)c1OCc1ccccc1 | nt | i | 20% | i
COC(=O)Cc1ccc(OC(=O)CCS(=O)(=O)c2ccc(Cl)cc2)cc1 | nt | i | nt | nt
N#C/C(=C\c1ccc(Cl)cc1)c1n[nH]c(Cn2cncn2)n1 | nt | i | nt | nt
O=C(OC1CCN(c2ncc(C(F)(F)F)cc2Cl)CC1)c1ccccc1 | nt | i | nt | nt
CC(C)C(NS(=O)(=O)c1cccs1)C(=O)NCCCN1CCCCCC1 (configuration not stated) | i | i | nt | nt
CS(=O)(=O)Nc1ccc(C2=NN(C(=O)CCCC(=O)O)C(c3cccs3)C2)cc1 (configuration not stated) | nt | i | nt | nt
CC(C)C1=NN(C(=O)c2cccnc2)C(O)(C(F)(F)F)C1 (configuration not stated) | i | i | nt | nt
Cc1cc(=O)oc2cc(OCC(=O)NC3CCCCC3)ccc12 | i | i | nt | nt
Cc1ccc(C)c(N2C(=O)CC(Cc3ccccc3)C2=O)c1 (configuration not stated) | i | i | nt | nt
CN(CC(=O)Nc1ccc(N2CCOCC2)cc1)CC(=O)Nc1ccccc1C#N | nt | i | nt | nt
CCOc1ccc(CCNC(=O)COC(=O)c2cc(S(=O)(=O)N3CCOCC3)ccc2F)cc1OCC | nt | i | nt | nt
CCCCOc1c(Br)cc(/C=N/O)cc1OCC | nt | i | 74.0% | i
COc1ccc(C(=O)CCS(=O)(=O)c2ccc(F)cc2)cc1OC | 6.6 | i | i | i | CHO-K1 ctr=36;KCNQ1 pot spec=60;KCNQ2 pot conf=24;Kir2-1 sel=i;KCNQ2 W236L MoA=6.0%
CCOc1ccc(NC(=O)CC2C(=O)N(c3cccc(OC)c3)C(=O)N2CCOC)cc1 (configuration not stated) | i | i | nt | nt
CCCCNC(=S)NC(=O)c1ccc([N+](=O)[O-])cc1 | 8.8 | i | i | 188% | CHO-K1 ctr=2.5;KCNQ1 pot spec=14;KCNQ2 pot conf=10;Kir2-1 sel=i;KCNQ2 W236L MoA=i
COc1cc(OC)c(NC(C)C(=O)N2CCCC2)cc1Cl (configuration not stated) | nt | i | nt | nt
CCOC(=O)c1sc2nc(CC(=O)OC)nc(NCc3ccco3)c2c1C | i | i | nt | nt
SMILES | KCNQ2 enhance | KCNQ2 inh | Kir21 confirm | HEK293 Tl flux | others
CC(C)NC(=O)CCCN1C(=O)c2ccccc2Sc2ncccc21 | i | i | nt | nt
CCc1nc2ccccc2c(C(=O)O)c1C | nt | i | nt | nt
CCc1ccc(CN2CCCC(C(=O)Nc3ccccc3-c3ccc(OC)cc3)C2)o1 (configuration not stated) | i | -6.1 | i | i
CCOC(=O)C1CCCc2c1[nH]c1c(C(N)=O)cccc21 (configuration not stated) | 9.7 | i | i | i | CHO-K1 ctr=3.7;KCNQ1 pot spec=i;KCNQ2 pot conf=34.0;Kir2-1 sel=i;KCNQ2 W236L MoA=i
Cc1cc(NC(=O)CSc2nc3c(C)c(C)ccc3cc2C)no1 | 5.9 | i | i | i | CHO-K1 ctr=i;KCNQ1 pot spec=i;KCNQ2 pot conf=i;Kir2-1 sel=i
COCC(C)NCc1cccc2ccccc12 (configuration not stated) | i | i | nt | nt
CCN(c1cccc(C)c1)S(=O)(=O)c1cc2c3c(c1)CCC(=O)N3CCC2 | nt | i | i | i
c1cc2cc(-c3c(-c4ccc5c(c4)OCO5)noc3-c3ccsc3)ccc2[nH]1 | nt | i | nt | nt
O=S1(=O)CCC(N=Cc2cc(Br)ccc2O)C1 (configuration not stated) | 6.4 | i | i | i | CHO-K1 ctr=21;KCNQ1 pot spec=i;KCNQ2 pot conf=22;Kir2-1 sel=i;KCNQ2 W236L MoA=i
CCC1CCCCN1C(=O)CCNC(=O)Cn1cnc2ccccc2c1=O (configuration not stated) | i | i | nt | nt
O=C(COc1ccc2cc(Br)ccc2c1Br)N1CCOCC1 | 9.51 | i | i | i | CHO-K1 ctr=42.4;KCNQ1 pot spec=i;KCNQ2 pot conf=8.8;Kir2-1 sel=i;KCNQ2 W236L MoA=i
COc1cccc(NC(=O)C(NC2CCCC2)c2ccccc2)c1 (configuration not stated) | nt | i | nt | nt
Cn1nnc2cc(C(=O)N3CCN(c4ccccn4)CC3)ccc21 | nt | i | nt | nt
COc1cc(/C=C2\C(=O)ON=C2c2ccccc2)cc(Cl)c1O | i | i | nt | nt
CSCc1ccc(C(=O)N2CCCC(Nc3ccc4c(c3)OCCO4)C2)o1 (configuration not stated) | i | i | nt | nt
O=C(Cc1ccc(Br)cc1)Nc1ccccc1N1CCCC1 | 18 | i | i | i | CHO-K1 ctr=i;KCNQ1 pot spec=i;KCNQ2 pot conf=52;Kir2-1 sel=i;KCNQ2 W236L MoA=i
CN=C(c1ccc([N+](=O)[O-])cc1)N1CCCCC1 | nt | i | nt | nt
COc1cc(/C=C2\C(=O)ON=C2c2ccccc2)cc(Br)c1O | i | i | i | 51%
Cc1cccc(NC(=O)Cn2nnc3sc4c(c3c2=O)CC(C)(C)OC4)c1 | nt | i | nt | nt
